Data: publication PMC7819943, “Rice protein-binding microarrays: a tool to detect cis-acting elements near promoter regions in rice”
The full ranking holds about 39,000 sequences; the median of “fluorescence intensity (a.u.)” is about 4,300, and the highest 2% start at about 39,000. For the sample, the highest values were picked, then their nearest neighbours and some sequences at random.

What follows are sequences tested against T1, OsSMF1 (Oryza sativa, UniProt Q6ZLB0 1-436) (assay: protein-binding microarray (RPBM); PBS, 2% BSA, 51.3 ng/ul salmon testes DNA, 50 uM zinc acetate, 200 nM TF, 25 C, 1 h; high values mean tight binding). Settings: protein: recombinant; tags: N-terminal polyhistidine and DsRed monomer fusion (pET32a); chain copies: 2; label: CyDye5-dUTP incorporated in the synthesized complementary strand; 3' TTTTT single-stranded linker to array surface; dsDNA, one strand shown.
T1 sequence: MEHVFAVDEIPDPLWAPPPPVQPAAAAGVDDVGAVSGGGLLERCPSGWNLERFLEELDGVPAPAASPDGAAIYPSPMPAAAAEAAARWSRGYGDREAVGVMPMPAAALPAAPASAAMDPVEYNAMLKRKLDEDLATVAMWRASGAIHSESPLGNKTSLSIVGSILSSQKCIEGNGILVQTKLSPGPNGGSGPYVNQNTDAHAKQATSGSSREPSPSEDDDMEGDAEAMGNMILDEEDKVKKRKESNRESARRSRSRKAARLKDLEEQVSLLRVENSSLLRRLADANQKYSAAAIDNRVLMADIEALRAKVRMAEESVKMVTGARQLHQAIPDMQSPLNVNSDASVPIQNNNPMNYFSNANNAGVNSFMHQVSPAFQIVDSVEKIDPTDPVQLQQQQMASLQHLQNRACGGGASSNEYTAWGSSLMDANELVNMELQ
How it was run: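 Using Ni–NTA, transcription factors fused N-terminally to polyhistidine and DsRed were purified after expression in E. coli BL21-CodonPlus. These were incubated at 200 nM with a blocked, double-stranded custom Agilent array for 1 h at 25 °C in a buffer containing 50 µM zinc acetate, and the array was washed. The binding signal is per-feature fluorescence intensity (arbitrary units) on an Axon 4000B scanner.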

Sequence	binding signal
GCATGGCGCCGCCATCTCGGATTCGCCGTAGTGTCTCCGCCGGAGTCACCTAGTGCAG	35300 fluorescence intensity (a.u.)
AGAGGGTGGAGGAGCTGACTAGATTGCACTAGGTCTCGATCGGAGTCACCTAGTGCAG	42000 fluorescence intensity (a.u.)
ACTCGTGGAGCCGGTGATGACGTGCCCAAGCTAGAGACAGCGGAGTCACCTAGTGCAG	7230 fluorescence intensity (a.u.)
ATCCCATCGCGCCACGCGAGCTCGATCGATCGAGGTGTGTCGGAGTCACCTAGTGCAG	3490 fluorescence intensity (a.u.)
AACTTCTCAATGTGTGGCCCCGAGCTGTGGCTTCACAGCTCGGAGTCACCTAGTGCAG	63300 fluorescence intensity (a.u.)
TGCAGCAGGAGATCGATCGATCGATCGATCCAACCGAATGCGGAGTCACCTAGTGCAG	3260 fluorescence intensity (a.u.)
CGAGGATTTGAGATCTGAGATGGCACGGACACTAGACAACCGGAGTCACCTAGTGCAG	3440 fluorescence intensity (a.u.)
ATCATAGTATGCCGTACGGCCTGGACCTTCTGTCACGTGGCGGAGTCACCTAGTGCAG	5660 fluorescence intensity (a.u.)
CCTCCTCAACGCCGCCACCTCATCCGTCCATACAGCGCCGCGGAGTCACCTAGTGCAG	7110 fluorescence intensity (a.u.)
ATTCCTATCATTGGAGTATGTGTGCACGTCATTAGTGCCACGGAGTCACCTAGTGCAG	6500 fluorescence intensity (a.u.)
GACTTGATTACCACGCGTATACTATATAGGACAAAATTGCCGGAGTCACCTAGTGCAG	3190 fluorescence intensity (a.u.)
TGTGAGCACGGATCGACGATGAAAACAGACGAAGAACATTCGGAGTCACCTAGTGCAG	27400 fluorescence intensity (a.u.)
TTAGGCCAAGTATGGGGTTGGGGCTATGGAGGAGAAGGGCCGGAGTCACCTAGTGCAG	3320 fluorescence intensity (a.u.)
TTTCCAATCACGTATTCCGGACAAAGGCCTAAACCTGCTCCGGAGTCACCTAGTGCAG	35800 fluorescence intensity (a.u.)
TTTTCGCTGAGGTGGCAGGTTAACTTGTCTGCTTTCGGCCCGGAGTCACCTAGTGCAG	39300 fluorescence intensity (a.u.)
CGACTCAAAGATAAATGATATGTCATCGGCACCTAGCCGACGGAGTCACCTAGTGCAG	4200 fluorescence intensity (a.u.)
GTCGTGCTAGCTCGATCCATTTCCTACGTGTGCACCAAACCGGAGTCACCTAGTGCAG	5810 fluorescence intensity (a.u.)
AAAGGGCAGGCACATCGCTTTCGGGCCCTGTCACGTACCCCGGAGTCACCTAGTGCAG	3920 fluorescence intensity (a.u.)
TTTCCGCTATCGCGGTGCGCGCGGAAGGCCCCGCTGCGGCCGGAGTCACCTAGTGCAG	39200 fluorescence intensity (a.u.)
GGATATGTATAACAATGTGGGTCAGCAATATTGAACTATGCGGAGTCACCTAGTGCAG	3650 fluorescence intensity (a.u.)
TATCCAGGCGCACGACACTTGACAACTCTGTACTACGTAGCGGAGTCACCTAGTGCAG	38900 fluorescence intensity (a.u.)

Sequence	binding signal
ACTTTCTTGAATTTAATGCGTGACTCTCCATTCGTCCACACGGAGTCACCTAGTGCAG	3620 fluorescence intensity (a.u.)
AGTACATAATTACGCACATGTGACACACACCACACATACTCGGAGTCACCTAGTGCAG	3140 fluorescence intensity (a.u.)
TGTTTGTATAATTTTGAGTTATCAACAGTCGCGATGGAGACGGAGTCACCTAGTGCAG	24900 fluorescence intensity (a.u.)
AAATCACACCCACGCTCGTGCCCATTGGGTCGGGTATCCGCGGAGTCACCTAGTGCAG	3550 fluorescence intensity (a.u.)
CGCCATGTGTCAACTGGCATGGCCGTGCGCTGGCACACACCGGAGTCACCTAGTGCAG	5160 fluorescence intensity (a.u.)
CGGCTTACGGCCGCCTGTCGGGGAAGATGACTCCCTCTTCCGGAGTCACCTAGTGCAG	5050 fluorescence intensity (a.u.)
CCCTTCCTTCCTTCCTTTGCATCATCATCATCAACCCAATCGGAGTCACCTAGTGCAG	4440 fluorescence intensity (a.u.)
GAAGATAGTACTAACTATATTTTGTAACGGAGAGATTGTTCGGAGTCACCTAGTGCAG	4130 fluorescence intensity (a.u.)
TGGGAGCGCTGGGGCTGGCCATCTCTCCTTGCCTGCTGTGCGGAGTCACCTAGTGCAG	29400 fluorescence intensity (a.u.)
CCGCCGTGAAGCACACCACCACCAACCCCATCGCTCCCTCCGGAGTCACCTAGTGCAG	64500 fluorescence intensity (a.u.)
GGCATAATAGGCCAGCCGTGTAGGCAGAGACACCAGTCGGCGGAGTCACCTAGTGCAG	4530 fluorescence intensity (a.u.)
GCAGTTTGTCTCATGTGCTGCTGACTAGATATTGATCATACGGAGTCACCTAGTGCAG	11400 fluorescence intensity (a.u.)
TTCATAGAGAGGGCCGGCAACGGCCTAGGCACGCTGGTGTCGGAGTCACCTAGTGCAG	34700 fluorescence intensity (a.u.)
TATCCATGGTGTTTAACAATATATCACTGGATACACGTGTCGGAGTCACCTAGTGCAG	9700 fluorescence intensity (a.u.)
TTTGGCATACCTGGAGCAGATCAGGCAGCACATGGCGAGGCGGAGTCACCTAGTGCAG	25600 fluorescence intensity (a.u.)
GAGTCGTTATCTGCATTGATGTGTCTCCTGACTCCTGAGACGGAGTCACCTAGTGCAG	3840 fluorescence intensity (a.u.)
GTAGCGGCTGCGGCGCTCCAGCTCCTCGGAGGCCCGGTCCCGGAGTCACCTAGTGCAG	3790 fluorescence intensity (a.u.)
GATGAGATGAGGGAGATACCATCAGACTTGCACCAGATGGCGGAGTCACCTAGTGCAG	3660 fluorescence intensity (a.u.)
TTGGCTGGAGCATCGTCACTACTATTCGACACTAAGGTGTCGGAGTCACCTAGTGCAG	3240 fluorescence intensity (a.u.)
CTCACTGGTATGCTCACCACCACTTTAAGACTGTGTTTGTCGGAGTCACCTAGTGCAG	3730 fluorescence intensity (a.u.)
ATGGGCCATGGCCCATCCGTGCCACGTGTCGCATGCTCCTCGGAGTCACCTAGTGCAG	27900 fluorescence intensity (a.u.)
